Source: PubChem (several laboratories)
The list is not random: actives were taken first. Their share in the collection is about 4.9%.
CSC inhib – cancer stem cell inhibition; cancer stem cell-like cells viability, luminescence; inhibition, % at 7.5 µM; 1.1% of 300,000 active; AID 2717; in the data active = inhibition above about 75%; inconclusive = no clear call, values can overlap the other calls; tested in HMLE shEcad cells
Mdm2-MdmX inh – inhibitors of human Mdm2/MdmX interaction; inhibition, % at 8 µM; 3% of 330,000 active; O15151+Q00987; AID 485346; SaOS-2 split-luciferase Mdm2/MdmX complementation, luminescence;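 active = inhibition of at least 50% at 8 µM in the primary screen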
Calb FLC – affects C. albicans growth with fluconazole; C. albicans CaCi-2 (fluconazole-resistant clinical isolate) + fluconazole, Alamar Blue growth, 48 h; growth inhibition, % (concentration not given with the values); 0.57% of 300,000 active; AID 1979;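 active = growth inhibition above about 58% in most replicates, limit read from the data, passing the limit was not always enough; inconclusive = exactly half the replicates above a set limit; inactive = most replicates below a set limit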;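 note: all wells also contain fluconazole at 8 µg/ml as a sub-toxic cotreatment; 0% = median of DMSO wells and 100% = median of geldanamycin control wells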
PP5 inh – blocks human protein phosphatase 5 activity; inhibition, % at 6.7 µM; P53041; purified PP5c, OMFP substrate fluorescence; 0.18% of 320,000 active;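 active = inhibition above the campaign's mean inhibition across all tested compounds plus 3 SD, cut at about 9.5% in these data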;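 note: 0% = DMSO only and 100% = 100 µM cantharidin control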
Target sequence (P53041 whole entry, looked up): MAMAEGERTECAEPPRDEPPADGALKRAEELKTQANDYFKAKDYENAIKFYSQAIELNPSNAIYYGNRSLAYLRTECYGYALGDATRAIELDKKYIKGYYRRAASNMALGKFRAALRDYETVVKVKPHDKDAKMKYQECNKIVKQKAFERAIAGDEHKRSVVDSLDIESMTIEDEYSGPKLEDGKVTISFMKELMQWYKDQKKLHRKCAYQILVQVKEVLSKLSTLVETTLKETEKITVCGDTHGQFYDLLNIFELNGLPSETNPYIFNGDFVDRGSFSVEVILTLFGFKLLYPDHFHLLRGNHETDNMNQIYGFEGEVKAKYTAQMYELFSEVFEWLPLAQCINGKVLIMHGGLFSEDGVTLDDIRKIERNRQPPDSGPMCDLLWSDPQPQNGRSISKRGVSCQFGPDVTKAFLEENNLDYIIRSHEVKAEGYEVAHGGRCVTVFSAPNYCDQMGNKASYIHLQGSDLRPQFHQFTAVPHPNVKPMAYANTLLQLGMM
PP1 counter – PP1-alpha (human) inhibition in PP5 counter-screen. inhibition, % at 6.7 µM. purified PP1alpha, OMFP fluorescence. AID 2235. 0.9% of 320,000 active. P62136;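 active = inhibition above the mean inhibition of all tested compounds plus 3 SD, computed separately for each screening campaign, cut at about 15% in these data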
Beta apoptosis – blocks beta cell apoptosis | AID 435005 | protection from apoptosis, % (no concentration beside the values) | 0.8% of 300,000 active | INS-1E cytokine-induced death, ATP luminescence, 48 h; percent of positive-control rescue, neutral wells zero;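 active = Every replicate reaches about 75%, or at least half do and their mean reaches it too, limit read from the data; inconclusive = At least half of replicates reach the limit but their mean does not; inactive = Under half of replicates reach the limit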;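 note: 0% = cytokine-treated negative control wells and 100% = positive control rescue; higher means more ATP so stronger rescue from cytokine killing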
Starred values were filed as active, the others as inactive; u = inconclusive; x = not tested or not shown.

SMILES	CSC inhib	Mdm2-MdmX inh	Calb FLC	PP5 inh	PP1 counter	Beta apoptosis
NC(=S)NNc1cccc(Cl)c1	-9	41	85*	0	-1	-4
CC(=O)c1ccc(-n2cc(-c3ccc(C(C)(C)C)cc3)[n+]3c2SCCC3)cc1	x	21	101*	3	1	50
N/C(=N\OC(=O)c1cc(Br)ccc1Cl)c1ccccn1	-7	-103	u	3	-5	x
COc1ccc(NC(=S)N(C)CC2COc3ccccc3O2)cc1 (configuration not stated)	-8	-13	-6	3	-4	-3
CCN(CC)CC(=O)N1c2ccccc2Sc2ccccc21	-6	3	-2	2	-1	-1
CCN1CCN(CCCOc2ccc(-c3ccccc3)cc2)CC1	125*	-26	-20	3	-1	19
Nc1c(Cl)ncnc1N/N=C/c1ccccn1	102*	x	x	2	7	119*
O=C(CSc1nnc2ccccn12)Nc1nsc(-c2ccccc2)n1	-9	28	-5	3	-2	-12
O=C(NNC1=C(C(=O)C(F)(F)F)CCC1)c1ccc(Br)cc1	107*	40	92*	3	-6	6
CC(C)Sc1nnc(CNC(=O)C23CC4CC(CC(C4)C2)C3)n1C1CCCCC1	43	-10	-1	1	-2	2
COc1ccccc1-c1nnc(SCC(=O)c2ccc(C3CCCCC3)cc2)n1Cc1ccco1	-13	45	-5	1	17*	3
Cn1cccc1-c1nc2ccccc2n1Cc1ccccc1	88*	-9	0	5	4	-4
O=C(NC(c1ccc(Cl)cc1)c1c(O)ccc2ccccc12)c1ccccc1 (configuration not stated)	107*	x	x	5	5	98*
COC(=O)c1ccc(Cn2c(O)c(N=O)c3ccccc32)o1	0	27	2	0	2	-3
Cc1ccc(NNC(=O)c2cc(C(C)(C)C)nn2Cc2ccccc2)cc1	93*	17	1	2	-2	7
CCCc1ccc(Oc2cn[nH]c2-c2ccc(O)c(C)c2O)cc1	123*	24	-10	4	-4	x
COCCNC(=O)NC12CC3CC(CC(C3)C1)C2	-7	18	95*	1	0	3
COCCCNCCCOc1ccc(C(C)(C)c2ccccc2)cc1	x	34	1	0	3	-3
O=C(C1=C(O)C(=O)N(CCCN2CCOCC2)C1c1ccc(Cl)cc1)c1cc2ccccc2o1 (configuration not stated)	10	19	19	3	16*	1
Cc1cc(C)cc(OCC(O)CN2CC(C)OC(C)C2)c1 (configuration not stated)	-12	-11	3	1	0	-2
CC(=O)N1CCc2c(sc(NC(=O)c3ccc([N+](=O)[O-])o3)c2C#N)C1	x	x	11	x	x	x
CN(C)S(=O)(=O)c1ccc(NC(=S)NC(=O)C2CCC2)cc1	-7	26	3	2	-2	0
C(/CCc1ccccc1)=N\Nc1nc2ccccc2[nH]1	-2	45	-17	0	5	88*
N/C(CS(=O)(=O)c1ccccn1)=N\OC(=O)c1ccc(Cl)cc1	-7	0	x	2	-4	4
COc1ccc(N(CC(=O)NCc2ccccc2)S(=O)(=O)c2c(C)n[nH]c2C)cc1	-13	13	4	-3	1	-1
SMILES	CSC inhib	Mdm2-MdmX inh	Calb FLC	PP5 inh	PP1 counter	Beta apoptosis
N#CC(C#N)=C1C=CC=CN1/C(=C\c1ccco1)C(=O)c1ccc(-c2ccccc2)cc1	75*	x	x	5	2	16
COc1ccc(CN(C)CC(=O)Nc2cc3oc4ccccc4c3cc2OC)c(OC)c1	84*	25	6	2	0	6
C/C(=N\NC(=O)C1CCCC1)c1ccc(Cl)c(Cl)c1	10	-31	112*	x	x	5
O=C(CCS(=O)(=O)Cc1ccccc1)Nc1nnc(C(F)(F)F)s1	x	7	83*	-3	-1	-4
COc1ccc2[nH]c3c(=O)n(/N=C/[C@H]4C(C)C=C(C)CC4C)c(=O)[nH]c3c2c1 (some centres not stated)	88*	16	12	4	-3	5
COc1ccc(Cc2nc3c4c(ncn3n2)Oc2c(ccc3ccccc23)C4c2ccc(OC)c(OC)c2)cc1 (configuration not stated)	-1	13	-1	1	-2	-2
COc1ccccc1Nc1nc(NCC2CCCO2)c2ccccc2n1 (configuration not stated)	12	12	-4	5	3	x
CC1=NN(c2ccccc2)C(=O)/C1=C/N(C)C	-10	-32	-16	8	-3	-3
COc1ccc(-c2nc3cnccn3c2NCc2ccccc2)cc1SC1CCCCC1	43	20	24	3	11	10
COCCNC(=O)C(c1ccc(C)o1)N(CCOC)C(=O)Cn1nnc2ccccc21 (configuration not stated)	5	9	82*	4	3	-5
CC(c1ccccc1C(O)c1ccccc1)N(C)C (configuration not stated)	-1	29	2	5	3	-1
CS(=O)(=O)c1ccccc1C(=O)Nc1ccccc1Cc1ccccc1	-13	13	-3	0	4	x
Clc1ccc(-c2nc3ccccc3nc2-c2ccccc2)cc1	31	-23	-28	2	-1	2
Cc1ccc(C(=O)Nc2nnc(CC(=O)N/N=C/c3ccncc3)s2)cc1	17	-3	0	2	15*	0
O=C(CCCc1ccccc1)NCCc1ccc(F)cc1	3	-7	16	3	0	-2
C=CCOc1cccc(C2C(C(=O)c3cc4ccccc4o3)=C(O)C(=O)N2c2cc(C)on2)c1 (configuration not stated)	-15	20	1	2	28*	-7
CN(CC(=O)Nc1ccc(Cl)c(Cl)c1)CC(=O)Nc1ccc2c(c1)OCO2	80*	2	x	3	4	1
CCOc1ccc2nc(N(CCN(C)C)C(=O)c3ccc4c(c3)CCCC4)sc2c1	0	-1	-9	2	-1	3
COc1ccc(-c2cc(-c3ccccc3)c(C#N)c(=S)[nH]2)cc1	7	-4	-19	-1	-2	-1
COc1cccc(C2/C(=C(/O)c3ccc(C)cc3)C(=O)C(=O)N2Cc2ccco2)c1 (configuration not stated)	0	12	94*	-1	16*	-3
Cc1ccc(OCCn2cnc3cc([N+](=O)[O-])ccc3c2=O)cc1	3	14	-4	0	0	-2
Cc1cnc(NC(=O)C2CC=CCC2)s1 (configuration not stated)	-8	-15	0	0	1	-7
